# Test results as given in PubChem BioAssay (EPA / NIEHS).
# Inconclusive results are not listed. Active and inactive are the calls of the source. How the source made its calls, unless noted: active means hit-call score of the fitted dose curve at least 0.9, where 1 is the maximum; inconclusive means response in the unintended direction; inactive means score below 0.9.
# Legend:
# [1] = CEETOX_H295R_MTT_cell_viability: Viability Assessment in the CeeTox HT-H295R MTT Assay (AID 2283718; active means hit-call score of the fitted dose curve at least 0.9, where 1 is the maximum; inactive means score below 0.9;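 on AC50: curve fitted both ways so AC50 may mark viability loss or gain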)
# Procedure, shortened: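 MTT reduction (0.5 mg/ml, 4 h at 37 C; absorbance at 570 and 650 nm) gave viability as background-corrected percent change versus controls. H295R cells had 48 h forskolin (10 uM) prestimulation, then 48 h chemical exposure at 0.1% DMSO.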
# [2] = Tanguay_ZF_120hpf_ActivityScore_legacy: (Legacy) Oregon State University Tanguay Lab 120 Hour Post-fertilization zebrafish Assay Score for Activity (AID 2283742);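 on AC50: dechorionated Tropical 5D wild-type zebrafish embryos held singly per well; static exposure from 6 hpf until 120 hpf at 28 °C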
# Procedure, shortened: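 Embryos are staged, enzymatically dechorionated at 4 hpf, placed individually at 6 hpf, then held in test chemical (0.64% DMSO) at 28C until 120 hpf. Mortality and malformations are scored by brightfield, with non-mortality endpoints skipped for dead embryos.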
# [3] = ACEA_AR_agonist_AUC_viability: ACEA Biosciences xCELLigence Real-Time Cell Analysis on Androgen Receptor Agonism for Viability (AID 2283775);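 on AC50: viability read 80 hours after compound addition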
# Procedure, shortened: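 Real-time impedance tracking of 22Rv1 growth, readings every 5 min for 5 h then hourly; area-under-curve viability endpoint at 80 hours, relative to DMSO. Compounds at eight concentrations, 1:4 steps, top 100 uM, n = 2.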
# [4] = ACEA_AR_antagonist_AUC_viability: ACEA Biosciences xCELLigence Real-Time Cell Analysis on Androgen Receptor Antagonism for Viability (AID 2283776);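 further: 22Rv1 human prostate cancer cells growing on impedance electrode plates; hits lower the growth signal relative to DMSO meaning cytotoxicity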
# Procedure, shortened: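 Real-time electrical impedance tracks 22Rv1 proliferation after continuous compound exposure (top 100 uM final, 1:4 steps, 8 concentrations). The 80 h area-under-curve serves as the cytotoxicity readout relative to DMSO.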
# [5] = target: zebrafish Estrogen Receptor (ESR1), esr1 (gene 259252) (UniProt P57717); assay: ATG_zfER1_XSP1: Attagene TRANS-FACTORIAL Multi-Species (XSP1) HepG2 Assay for zebrafish Estrogen Receptor (ESR1) (AID 2283772)
# Procedure, shortened: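 Trans-activation readout: transfected zebrafish ER-Gal4 drives a UAS reporter in human HepG2 liver cells. After 24 h compound exposure (medium containing 3 nM 6-alpha-fluorotestosterone), induced reporter transcripts were quantified by RT-PCR with capillary electrophoresis, relative to DMSO.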
# [6] = test system: zebrafish Estrogen Receptor (ESR2B), gene 317733; assay: ATG_zfER2b_XSP1: Attagene TRANS-FACTORIAL Multi-Species (XSP1) HepG2 Assay for zebrafish Estrogen Receptor (ESR2B) (AID 2283773)
# Procedure, shortened: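 Gain-of-signal endpoint relative to DMSO: reporter transcript levels quantified by RT-PCR and capillary electrophoresis after 24 h compound exposure of HepG2 cells expressing a zebrafish ER2b-Gal4 chimera.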
# [7] = test system: frog Estrogen Receptor (ESR2), gene 100174814; assay: ATG_frER2_XSP1: Attagene TRANS-FACTORIAL Multi-Species (XSP1) HepG2 Assay for frog Estrogen Receptor (ESR2) (AID 2283774)
# Procedure, shortened: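 Transactivation of an exogenous receptor-Gal4 fusion is tracked in transfected HepG2 cells via induced reporter transcript levels. After 24 h treatment, RT-PCR with capillary electrophoresis quantifies signal gain over DMSO.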
# [8] = target: Luciferin 4-monooxygenase (Photinus pyralis) (UniProt P08659); assay: CCTE_Simmons_QuantiLum_inhib_2: CCTE's Firefly Luciferase Inhibition Assay, Simmons Lab (AID 2283767)
# Procedure, shortened: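 Cell-free recombinant firefly luciferase (5 ng/well) in 200mM potassium phosphate with 1 mg/ml BSA, 30 min at 37C with 8 concentrations from 5 nM to 87.5 uM [final], 0.5% DMSO. Luminescence read after D-luciferin (150uM)/dATP (147uM) reagent injection, pH 7.8; triplicates.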
# Sequence of Luciferin 4-monooxygenase (Photinus pyralis) (P08659 whole entry, looked up): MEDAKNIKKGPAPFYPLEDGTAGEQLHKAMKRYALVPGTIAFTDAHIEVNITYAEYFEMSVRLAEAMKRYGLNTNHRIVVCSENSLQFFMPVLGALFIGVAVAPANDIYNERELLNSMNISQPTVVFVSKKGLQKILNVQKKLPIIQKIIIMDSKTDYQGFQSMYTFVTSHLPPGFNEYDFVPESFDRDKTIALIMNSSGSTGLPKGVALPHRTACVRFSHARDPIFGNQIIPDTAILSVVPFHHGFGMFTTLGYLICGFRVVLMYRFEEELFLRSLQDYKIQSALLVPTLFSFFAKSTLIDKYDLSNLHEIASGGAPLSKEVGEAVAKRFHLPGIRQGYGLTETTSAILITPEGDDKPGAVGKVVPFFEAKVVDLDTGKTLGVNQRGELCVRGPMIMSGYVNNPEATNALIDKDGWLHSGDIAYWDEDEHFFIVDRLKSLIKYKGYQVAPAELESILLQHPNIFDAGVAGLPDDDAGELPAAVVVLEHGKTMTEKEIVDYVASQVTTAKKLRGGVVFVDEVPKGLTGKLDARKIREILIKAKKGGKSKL
# Sequence of zebrafish Estrogen Receptor (ESR1), esr1 (gene 259252) (P57717 whole entry, looked up, the tested form may be a part): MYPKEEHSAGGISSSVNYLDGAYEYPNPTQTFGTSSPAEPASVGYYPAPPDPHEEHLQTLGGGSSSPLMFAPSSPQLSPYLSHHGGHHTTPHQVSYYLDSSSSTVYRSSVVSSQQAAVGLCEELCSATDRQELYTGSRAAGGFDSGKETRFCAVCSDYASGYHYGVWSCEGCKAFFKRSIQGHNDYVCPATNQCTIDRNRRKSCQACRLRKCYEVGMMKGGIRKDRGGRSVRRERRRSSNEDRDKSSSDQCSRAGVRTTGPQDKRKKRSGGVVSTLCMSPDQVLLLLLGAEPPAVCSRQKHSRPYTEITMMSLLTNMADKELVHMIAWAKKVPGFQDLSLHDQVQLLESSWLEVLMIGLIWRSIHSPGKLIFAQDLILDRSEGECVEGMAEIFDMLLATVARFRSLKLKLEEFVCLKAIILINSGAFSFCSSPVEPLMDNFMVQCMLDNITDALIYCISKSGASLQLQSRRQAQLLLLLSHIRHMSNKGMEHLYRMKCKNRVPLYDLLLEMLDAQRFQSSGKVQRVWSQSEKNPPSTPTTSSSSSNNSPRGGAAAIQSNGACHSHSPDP
structure (smiles),measurement,setting,value
CCCCc1nc2cccnc2n1Cc1ccc(-c2ccccc2-c2nnn[nH]2)cc1,outcome,[1],inactive
same,outcome,[2],inactive
same,AC50,[3],50 µM (active)
same,AC50,[4],50 µM (active)
O=C(O)CC(O)(CC(=O)O)C(=O)O,outcome,[2],inactive
same,outcome,[3],inactive
same,outcome,[4],inactive
c1ccc2occc2c1,outcome,[2],inactive
same,outcome,[3],inactive
same,outcome,[4],inactive
CCOCCOCCO,outcome,[2],inactive
same,outcome,[3],inactive
CC(=O)O[C@]1(C(C)=O)CC[C@H]2[C@@H]3C=C(Cl)C4=CC(=O)[C@@H]5C[C@@H]5[C@]4(C)[C@H]3CC[C@@]21C,outcome,[1],inactive
same,outcome,[2],inactive
same,AC50,[5],35.6 µM (active)
same,AC50,[6],13.1 µM (active)
same,AC50,[7],18 µM (active)
same,AC50,[3],87.1 µM (active)
same,AC50,[4],0.0607 µM (active)
CC(C)(O)c1ccc(CNC(=O)c2cccnc2Oc2ccc(F)cc2)cc1,outcome,[1],inactive
same,outcome,[2],inactive
same,outcome,[3],inactive
same,outcome,[4],inactive
C/C=C/c1ccc(OC)cc1,outcome,[2],inactive
same,outcome,[8],inactive
same,outcome,[3],inactive
same,outcome,[4],inactive
Oc1ccccc1O,outcome,[1],inactive
same,outcome,[2],inactive
same,outcome,[8],inactive
same,AC50,[3],18 µM (active)
same,AC50,[4],28.9 µM (active)
COc1ccc(C(=O)Nc2nc3ccccc3c(NCc3ccccc3)c2C#N)cc1,AC50,[1],0.909 µM (active)
same,outcome,[2],inactive
same,AC50,[3],24 µM (active)
same,AC50,[4],23.5 µM (active)
O=C1c2c(O)cccc2Cc2cccc(O)c21,outcome,[1],inactive
same,outcome,[2],inactive
same,outcome,[8],inactive
same,outcome,[4],inactive
CC(=O)OC1CC(C)OC(C)O1 (centres undefined),outcome,[2],inactive
CC(C)(C)c1ccccc1,AC50,[2],24.6 µM (active)
CC(C)COC(=O)CCCCC(=O)OCC(C)C,outcome,[2],inactive
same,outcome,[3],inactive
same,outcome,[4],inactive
CC(C)c1cccc(C(C)C)c1NC(=O)NS(=O)(=O)c1cc(C(C)(C)O)co1,outcome,[2],inactive
same,AC50,[3],28.2 µM (active)
same,AC50,[4],19 µM (active)
CCCCC(CC)COC(=O)CCCCCCCC(=O)OCC(CC)CCCC (centres undefined),outcome,[2],inactive
same,outcome,[3],inactive
same,outcome,[4],inactive
CO[C@@H]1COCC[C@@H]1N[C@@H]1CC[C@@](C(=O)N2CCc3ncc(C(F)(F)F)cc3C2)(C(C)C)C1,outcome,[2],inactive
same,outcome,[3],inactive
same,outcome,[4],inactive
CCCCC(CC)CO (centres undefined),outcome,[2],inactive
same,outcome,[4],inactive
CCCC(=O)O,outcome,[2],inactive
same,outcome,[3],inactive
same,outcome,[4],inactive
COC(=O)CCCC(=O)OC,outcome,[2],inactive
same,outcome,[4],inactive
CC1(C)C(=O)NC(=O)N1CO,outcome,[2],inactive
same,outcome,[3],inactive
same,outcome,[4],inactive
